This is a sample that favours compounds with a hit; in the whole collection about 11% have one here.
AMA1 RON2 block – AMA1-RON2 (P. falciparum) interaction inhibition | AID 720542 | AlphaScreen AMA1-biotinylated RON2 peptide binding | Potency, µM (doses to about 58.2 µM), for the others: top-dose activity change, negative = inhibition, actives largely listed as inhibitors | actives 0.2% (n = 360,000);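 note: 0% = vehicle wells and -100% = peptide control; nearly all actives have a fitted effect of over 45% in size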
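AMA1 (3D7) with his tag at 25 nM final met compounds first, then biotinylated RON2 peptide at 25 nM; detection used donor plus acceptor beads, 10 µg/mL apiece, read by AlphaScreen after 30 min at room temperature.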
Pf growth 96h – P. falciparum growth inhibition at 96 hours; Potency, µM (highest dose often 28.7 µM), inactives show at the highest dose activity change, negative = inhibition, usual class: inhibitors; AID 504834; actives 6.9% (n = 320,000); P. falciparum luciferase reporter growth, 96 h
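Cell-based qHTS: luciferase-tagged P. falciparum in erythrocytes (2% hematocrit, 0.05% parasitemia final) incubated with compounds for 96 hours, 37 C, 5% CO2; luciferase detection reagent then added and luminescence measured.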
HCV inh – inhibitors of hepatitis C virus infection; actives 3.4% (n = 340,000); Huh7.5.1 HCVcc-Cre infection, luciferase reporter, 44 h; AID 651820; Potency, µM (top dose mostly 41.8 µM), for the others: top-dose activity change, negative = inhibition, usual class: inhibitors
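A cell-based infection assay in which seeded cells (1,000 per well) receive test compound after 4 h, are inoculated with HCVcc-Cre at approximately 0.5 moi, and are incubated 44 h before luminescence detection.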
Pf growth 48h – P. falciparum growth inhibition at 48 hours (one generation) | P. falciparum luciferase growth in erythrocytes, 48 h | Potency, µM (doses to about 28.7 µM), for the others: top-dose activity change, negative = inhibition, actives largely listed as inhibitors | actives 5.9% (n = 310,000) | AID 504832
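Luciferase-expressing parasites in RBCs, 2% Hct / 0.1% parasitemia final; RPMI 1640 + 0.5% Albumax; 37 C, 5% CO2, one generation; luminescence read-out, lower signal = inhibition.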
Numbers without * were called inactive; ? = inconclusive; . = no result given; [ ] = another dose, or the depositor's remark. Calls come from the whole dose curve; as a rule, active = well fitted curve in the direction sought with a large enough effect; inconclusive = small, poorly fitted or top-dose-only effect, or another doubt; inactive = no such curve, though single readings can be large; an effect the other way counts as inactive or inconclusive. Unless noted, % is set by controls: 0 for no effect and ±100 for the full control effect; potency is the fitted concentration of half-maximal effect.

SMILES	AMA1 RON2 block	Pf growth 96h	HCV inh	Pf growth 48h
O=C(C[n+]1cc(-c2ccc(F)cc2)n2c1CCC2)OCc1ccccc1	-1%	10%	13%	14%
CCCCNC(=O)c1onc(CSc2ccncc2)c1C(=O)NCCCC	-1%	-29%	2%	?
CC(C)(C)c1nnc2cccc(Cl)n12	0%	-4%[1.15 µM]	-28%	-13%
CCOc1ccc(-c2nnn(CC(=O)Nc3cccc(OC)c3)n2)cc1OCC	-3%	12µM*	?	-23%
CCOC(=O)c1cnc2c(C)cccc2c1Nc1ccc(N2CCOCC2)cc1	.	?	1%	-35%
Cc1cccc(Oc2ccc(S(=O)(=O)N3CCCCC3)cc2N)c1	4%	8%	13µM*	?
O=C(NCC1CCN(c2ccc(S(=O)(=O)N3CCOCC3)cc2)CC1)c1cccc(Cl)c1	-4%	12µM*	?	.
O=C(Nc1ccc([N+](=O)[O-])cc1)C1COc2ccccc2O1 (stereo unspecified)	5%	27%	16%	?
COc1cc(C(=O)Oc2cc(N)n(S(=O)(=O)c3ccc(F)cc3)n2)cc(OC)c1OC	0%	4.7µM*	20%	2%
O=C(N/N=C/c1ccc(N2CCCCC2)o1)C(O)(c1ccccc1)c1ccccc1	.	?	7%	13µM*
CCCOc1ccc(-c2nc(C#N)c(NCCCn3ccnc3)o2)cc1	0%	7.4µM*	?	10µM*
Cc1cc(C)n(-c2ccc(C(=O)Nc3cccc([N+](=O)[O-])c3)cc2)n1	-3%	-26%	11µM*	-17%
COc1ccc(N/C=C\C(=O)c2ccc3c(c2)OCO3)cc1OC	0%	4.7µM*	8%	62%
CC1(C)Cc2c(ccc3ccccc23)C(c2cc3ccccc3oc2=O)=N1	-13%	10µM*	?	?
CCCCN(CC)S(=O)(=O)c1ccc2c(c1)CCCN2C(C)=O	13%	13µM*	-6%	?
O=C(NCc1cc2ccccc2[nH]1)C1CCC(=O)N(CCCN2CCCC2=O)C1 (stereo unspecified)	25%	10µM*	11%	2%
CCOC(=O)CSc1ncnc2c1cnn2-c1ccc(C)cc1	5%	13µM*	9%	28%
Cc1cc2oc(=O)c(CC(=O)NCCCN(C)C)c(C)c2c2occ(C(C)(C)C)c12	11%	1.9µM*	10µM*	2.6µM*
COc1cc(F)cc(-c2ccc3c(c2)c(-c2cccs2)c(-c2cc(OC)cc(OC)c2)n3C)c1	-5%	?	?	9.3µM*
CCCNC(=O)C1(C)CCCN(C(=O)CN2C(=O)c3ccccc3C2=O)C1 (stereo unspecified)	0%	.	.	.
CCCCNC(=O)Cn1c(=O)n(C)c2ccccc21	-6%	7.4µM*	17%	17%
O=S(=O)(c1ccc2ccccc2c1)N1CCN(C(=S)Nc2ccc(F)cc2)CC1	8%	?	?	?
CCC(C)(C)NC(=O)C(c1ccc(C)cc1)N(Cc1cccs1)C(=O)c1ccc2c(c1)OCCO2 (stereo unspecified)	-19%	12µM*	-19%	?
NC(=O)c1ccc(NC(=O)CSc2nnc(C3CCCCC3)n2N)cc1	-2%	31%	4%	29%
Cc1ccsc1C(=O)N1CC=C(c2ccccc2)CC1	1%	-24%	15%	?
SMILES	AMA1 RON2 block	Pf growth 96h	HCV inh	Pf growth 48h
OC(CNCc1ccccc1F)(c1ccc(F)cc1)c1ccc(F)cc1	-6%	?	?	?
C/C(CC(=O)Nc1ccc(Cl)c(Cl)c1)=N\NC(N)=S	36%	6%	?	13µM*
CN(C(=O)c1ccc2c(c1)SC1=NS(=O)(=O)CCN12)C(c1ccccc1)c1ccccc1	-15%	12µM*	20%	12µM*
CCOc1ccc(CCNC(=O)COC(=O)c2cccc(S(=O)(=O)N3CCCCC3)c2)cc1OCC	1%	-24%	-3%[8.37 µM]	-10%
COC(=O)C1=C(C)NC(C)=C(C(=O)OC)C1c1ccc(OC(=O)c2oc3ccccc3c2C)c(OC)c1	0%	?	-14%	?
O=C(Cn1c(=O)n(CC(=O)NCc2ccccc2)c2ccccc21)NCc1ccccc1	-9%	26%	7.1µM*	-13%
CSc1nc(N)c2c3c(sc2n1)CN(C)CC3	-5%	4.7µM*	?	.
CCOC(=O)c1ccc(NC(=O)NC2=NCCS2)cc1	-6%	.	.	.
COc1ccc(C(=O)NNC(=O)C(Cc2ccc(O)cc2)NC(=O)c2ccccc2NC(=O)c2ccc(OC)cc2)cc1 (stereo unspecified)	87%	61%	?	?
COc1cccc(NC(=O)CSc2nc(O)c(C)c(=O)n2-c2ccc(C)cc2)c1	-3%	10µM*	?	-5%
Cc1cc(N2CCN(C)CC2)nc2ccc(NC(=O)c3ccc4c(c3)OCO4)cc12	9%	.	10µM*	9.3µM*
O=C(CSc1ccc(-c2cccnc2)nn1)Nc1ccccc1C(F)(F)F	-8%	10µM*	-21%	-15%
C[C@@H](NC(=O)c1nc[nH]c1C(=O)NCC(=O)OCc1ccccc1)c1ccccc1	155%	120%	16%	36%
COc1ccccc1CN1C[C@@H]2C[C@@H](c3ccc(C)c(C)c3)N3CCC[C@@]23C1=O	-6%	10µM*	?	?
Cc1ccc(SCC(=O)NC(=O)NCc2ccco2)cc1C	.	13%	.	22%
O=C(Nc1cccc(Oc2ccc(C(=O)O)c(C(=O)O)c2)c1)c1ccc(-c2ccccc2)cc1	-3%	56%	10%	1.7µM*
Cc1ccc(S(=O)(=O)N2CCOCC2)cc1NC(=O)COc1ccccc1Cc1ccccc1	-1%	.	13µM*	.
Cc1cccc(NC(=O)CSc2nccn2Cc2ccco2)c1C	10%	45%	13%	26%
CCOC(=O)c1cc(-c2ccc(OC)cc2OC)nn1-c1ccc(C(=O)O)cc1	3%	?	20%	-17%
CCCCN(CC)CCNC(=O)c1cc2c(=O)n(CC)c3ccccc3c2s1	0%	79%	2.5µM*	?
COc1cccc(N2C(=O)C(Cc3c[nH]c4ccccc34)NC2=S)c1 (stereo unspecified)	11%	-26%	1%	-13%
CC(=O)/C=C\c1cn(-c2ncc(C(F)(F)F)cc2Cl)c2ccccc12	-8%	10µM*	?	?
N#Cc1ccc(-c2ccc(OCC(=O)Nc3cccnc3)cc2)cc1	-3%	-4%	?	3%
COCCNC(=O)C(c1ccc(F)cc1)N(Cc1cccs1)C(=O)CCC(=O)Nc1ccccn1 (stereo unspecified)	5%	16%	8%	6%
Cc1ccc(NC(=O)c2cc(-c3ccccc3)nn2-c2ccccc2)c(Br)c1	-18%	12µM*	?	?
SMILES	AMA1 RON2 block	Pf growth 96h	HCV inh	Pf growth 48h
CCOC(=O)C1=C(Cn2cnc3ccccc32)NC(=O)NC1c1ccc(OC)cc1 (stereo unspecified)	-10%	?	1%	.
COc1cccc(-c2nc3ccccc3s2)c1O	-3%	9%	?	165%
CCOc1cc(CN2CCCC(N3CCN(c4ccc(F)cc4)CC3)C2)ccc1OC (stereo unspecified)	28%	-35%	0%	1µM*
CS(=O)(=O)N(CC(=O)N1CCOCC1)c1cc(Cl)ccc1Cl	1%	?	7%	4%
CSc1ccc(CN2CCC(n3nccc3NC(=O)C3CCOC3)CC2)cc1 (stereo unspecified)	-4%	0%	19%	0%
CCCCN(CC)CCNC(=O)c1cc2c(=O)[nH]c3ccc(C)cc3c2s1	-5%	8%	?	8.3µM*
CCN(c1ccc2c(c1)OCO2)S(=O)(=O)c1cc2c(cc1Br)CCN2C(=O)C1CC1	-4%	.	?	.
